Reference: PubChem BioAssay AID651567 (National Center for Advancing Translational Sciences (NCATS), 2012)
The whole screen tested about 1,200 compounds, of which about 10 (0.8%) were called active. Roughly 4% stayed inconclusive and do not appear here. The full list was thinned out, with actives kept by preference. A number with no mark means an inactive call. Calls follow the shape of the dose curve; as a rule, active = well fitted inhibition curve with a large enough effect; inconclusive = small, poorly fitted or top-dose-only effect; inactive = no such curve, though single readings can be large or run the other way.

Assay: qHTS Assay to Find Inhibitors of Chronic Active B-Cell Receptor Signaling: Hit Validation in OCI-Ly3 Assay
Details: OCI-Ly3 IkB-luciferase reporter, Chroma-Glo luminescence, 4 h; series mostly up to 46.1 µM; activity change, negative = inhibition: at the top concentration
Excerpt: Diffuse large B-cell lymphoma (DLBCL) is the most common category of non-Hodgkin lymphoma, with ~20,000 new cases per year in the United States. DLBCL should be regarded as a collection of different neoplasms. Microarray gene expression analysis has defined two principal types of DLBCL, named for their similarity to normal B cell stages or activation states: a germinal center B-cell (GCB) type, and an activated B-cell (ABC) type. In ABC-DLBCL, a constitutive high-level activity of the NF-kappaB family of transcription factors has been observed (1) and NF-kappaB target genes are more highly expressed in ABC primary tumors than in GCB tumors. Functional studies have shown a constitutive high-level activity of the IkappaB (inhibitor of kappa-B) kinase (IKK) complex. […] Further analysis of DLBCL primary tumors for NF-kappaB target gene expression imply that although CARD11 is required for constitutive IKK activity in all ABC-DLBCL lines, mutations in CARD11 may be the root cause of IKK activation only in lines or tumors with such mutations. In other words, CARD11 mutations may explain NF-kappaB activation in only 10% of ABC-DLBCL cases. […] This process has been termed 'chronic active BCR signaling' (CABS). The goal of this screen is to find small-molecule inhibitors of the CABS pathway found in ABC-DLBCL lines using a cell-based assay that measures IkappaBalpa stability, which has already been extensively validated in the OCI-Ly3 line (PubChem AID:445; REF: 4). […] Hits from the primary screen were tested in this selectivity secondary assay. NIH Molecular Libraries Probe Production Network [MLPCN] NIH Chemical Genomics Center [NCGC] MLPCN Grant: R03 DA031086 PI Name: Dr. R. Eric Davis
Cells were seeded in 1536-well plates at 5000 cells/3ul in IMDM medium containing 0.5% FBS, w/o phenol red, L-glutamine, 25 mM HEPES, 3 mg/ml sodium bicarbonate. After centrifugation for 1 min. at 1000 rpm, 23 nl of compounds or DMSO were delivered to each well using a pin tool. Then 1ul 80ng/ml doxycycline was dispensed into white solid 1536-well plates and the plates were incubated at 37C/5% C02 in a cell incubator for 4 hrs. Then 4 ul Chroma-Glo luminescent substrate mix (Promega) was added to each well. The plate was incubated at R.T. for 10-15 min. The plates were measured on a ViewLux plate reader for green luminescence (540/20 nm filter) and red luminescence (618/8 nm filter). The green and red luminescent signals were corrected for red and green luminescence filter overlap using previously determined filter calibration constants (determined using the procedure outlined in the Promega Technical Manual). The %Activity was determined from the ratio of corrected green/red luminescent values. Green luminescent and ratio %Activity was determined by normalizing to the difference in signal between basal cells (0% Activity) and cells incubated with 10 uM of the proteasome inhibitor MG-132 (100% Activity). Red luminescent %Activity was normalized to the difference between red luminesence in basal cells (0%Activity) and zero luminescence (-100% Activity). Concentration-response curves were fitted to the signals arising from the green luminescence (I-kappa-B-alpha-luciferase fusion; IkB-luc) and the red luminescence (unfused luciferase; luc) as well as the calculated ratio. The concentration-effect curves were then classified based on curve quality (r2), response magnitude and degree of measured activity. Compounds were then categorized based on their concentration-response curves for all three datasets (Ikb-luc, luc and ratio).
% is scaled to controls: 0 for no effect and ±100 for the full control effect; potency is read from the fitted curve at half-maximal effect.

| Compound | activity change, negative = inhibition [%] | Potency |
| --- | --- | --- |
| C/C(Cl)=C\Cn1c(O)c(N=NC(N)=S)c2cc(Br)ccc21 | 64.8 | – |
| COc1cc(C(=O)Nc2nc(C)c(Cc3ccc4c(c3)OCO4)s2)cc(OC)c1OC | -6.45 | – |
| O=C(CNC(=O)c1ccco1)N=Nc1c(O)n(CCc2ccccc2)c2ccccc12 | -1.99 | – |
| CCn1c(O)c(N=NC(=S)NCC2CCCO2)c2ccccc21 (stereo not drawn) | – | 20.6 µM (active) |
| O=C1N/C(=C/c2ccc(N3CCOCC3)o2)C(=O)N1c1cccc(Cl)c1 | -6 | – |
| COc1ccc(/C=N/Nc2nccnc2Cl)c(OC)c1 | -14.9 | – |
| COc1cc2c(cc1OC)-c1cc(NC3CCCC3)nc(=O)n1CC2 | -0.848 | – |
| COc1ccc2[nH]c3c(c2c1)CCN1C(=O)C(CC(=O)NCC24CC5CC(CC(C5)C2)C4)C[C@H](C(=O)N2CCCCC2)[C@@]31C (stereo partly drawn) | -2.31 | – |
| COc1cc(OC)c(OC)cc1/C=C1\CCC/C(=C\c2cc(OC)c(OC)cc2OC)C1=O | -10.7 | – |
| O=C(/C=C/c1ccc(O)cc1)c1ccc(O)cc1O | – | 16.4 µM (active) |
| COC(=O)C1C(O)=C(C=Nc2ccccc2)C(=O)CC1(C)C (stereo not drawn) | 0.611 | – |
| CCOC(=O)COc1cccc2c(=O)n(CC(=O)NCc3ccc(F)cc3)ccc12 | -1.96 | – |
| COc1ccc(CN2C[C@H]3CCCN3c3cc(Br)ccc3S2(=O)=O)cc1 | -3.64 | – |
| O=C(N/N=C/c1ccc(O)cc1)c1[nH]c2ccc(Br)cc2c1-c1ccccc1 | -7.64 | – |
| COc1ccccc1-c1nnc(Nc2nc3c(OC)cccc3s2)o1 | 14.5 | – |
| Cc1[nH]n(C(N)=S)c(=O)c1N=Nc1ccc2ccccc2c1 | -3.53 | – |
| Cc1cc(Cl)n2c(nc3cc(F)c(F)cc32)c1C#N | 0.844 | – |
| CCc1ccc(CCC(=O)Nc2sc3c(c2C#N)CCCC3)o1 | -1.9 | – |
| CCCN1C(=O)C(=O)c2cc(Cl)ccc21 | -8.1 | – |
| CC(/C=N/NC(=O)c1cc(-c2ccc(Cl)cc2)nc2ccccc12)=C\c1ccco1 | -1.82 | – |
| Oc1ccccc1/C=N/Nc1ccnc(SCc2ccccc2)n1 | 0.375 | – |
| CCOC(=O)c1ccc(-c2c(-c3cc(OC)c(OC)c(OC)c3)noc2C)cc1F | -3.94 | – |
| COc1ccc(-c2c(C)nn3c(N)c(C#N)cnc23)cc1OC | 0.123 | – |
| COc1cc(S(=O)(=O)N2CCCCC2)ccc1NC(=O)/C=C/c1ccccc1 | -1.13 | – |
| O=C1OCC2=C1C(c1ccc(F)cc1)c1cc3c(cc1N2)OCO3 (stereo not drawn) | -4.57 | – |
| COc1ccc(/C=C/C(=O)c2cc(Br)ccc2OC(=O)c2ccco2)cc1OC | -26.8 | – |
| CN(C)c1ccc(-c2nn3c(-c4ccccc4Cl)nnc3s2)cc1 | -2.19 | – |

| Compound | activity change, negative = inhibition [%] | Potency |
| --- | --- | --- |
| CC(C)Oc1ccccc1C1CC(=O)Nc2cc3c(cc21)OCCO3 (stereo not drawn) | -4.7 | – |
| CCOc1ccc(C(=O)c2cc([N+](=O)[O-])ccc2N2CCOCC2)cc1 | -3.09 | – |
| Cc1cc(C)c(C#N)c(SCc2c(F)cccc2[N+](=O)[O-])n1 | -2.3 | – |
| CC(C)N1C(=O)/C(=C\c2nc3ccccc3c(=O)[nH]2)c2ccccc21 | -26.8 | – |
| COCCn1nnnc1C(C(C)C)N(Cc1ccccc1)Cc1cc2cc(OC)ccc2[nH]c1=O (stereo not drawn) | -1.07 | – |
| Cc1ccc(O)c(N=Nc2nccs2)c1 | – | 16.4 µM (active) |
| CC[C@]12c3[nH]c4cc(CCC(=O)N(C)C)ccc4c3CCN1C(=O)[C@@H](CC(=O)NC(C)(C)C)C[C@@H]2C(=O)N1CCN(C(=O)c2ccco2)CC1 | -2.11 | – |
| CCOc1cc(/C=C2\CN(C)C/C(=C\c3ccc(O)c(OCC)c3)C2=O)ccc1O | -16.9 | – |
| Cc1ccc(Nc2nc(-c3c(C)nc4ccccn34)cs2)cc1 | -3.78 | – |
| COc1ccc(C2=NC(C)(C)Cc3cc(OC)c(OC)cc32)cc1OC | 0.417 | – |
| COC(=O)c1ccc(C)c(NS(=O)(=O)c2ccc3c(c2)OCCO3)c1 | -3.3 | – |
| COc1ccc(C)cc1Nc1cc(C)nc2ncnn12 | -1.77 | – |
| Cc1ccc2c(c1)C(=O)C(=O)N2CCOc1ccccc1 | -2.23 | – |
| CNc1nc(-c2ccc(OC)cc2)c(-c2ccc(OC)cc2)s1 | -0.769 | – |
| CC(Oc1ccc(Br)cc1)c1nc2c3ccccc3nc(=S)n2[nH]1 (stereo not drawn) | 349 | – |
| COc1cccc(CSc2nc3ccccc3cc2C=O)c1 | -1.56 | – |
| Fc1cccc2sc(Nc3nnc(-c4ccccc4)o3)nc12 | 21.3 | – |
| COc1cc2c(cc1OC)C(c1cc3cc(OC)c(OC)cc3[nH]c1=O)N(C(=O)C1CC1)CC2 (stereo not drawn) | -0.249 | – |
| Nc1nc(SCc2nc(-c3ccccc3)no2)[nH]c(=O)c1-c1ccccc1 | -0.0938 | – |
| CCOc1ccccc1/C=N/Nc1nc2c(N)ncnc2n1[C@H]1O[C@@H](CO)[C@H](O)[C@@H]1O | 0.035 | – |
| Cc1cc(C)c(S(=O)(=O)Nc2ccc3c4c(cccc24)CC3)c(C)c1 | -5.19 | – |
| COc1cc(C(=O)N2CCN(c3cc(Cl)ccc3Cl)CC2)cc(OC)c1OC | -4.65 | – |
| Cc1cc(C)c2nc3sc(C(=O)N4CCOCC4)c(N)c3cc2c1 | -8.28 | – |
| O=C(Nc1ccc(N2CCN(C(=O)c3ccc(Cl)cc3)CC2)cc1)c1ccc([N+](=O)[O-])o1 | – | 16.4 µM (active) |
| COc1ccc(C2=Nn3c(nnc3-c3ccccc3OC)SC2)cc1OC | -2.26 | – |
| Cc1ccccc1Nc1c(N)c(=O)oc2ccccc12 | -0.754 | – |
